Reference: publication PMC4336329 (PLoS ONE, 2015)
Out of some 310,000 compounds screened, about 14,000 (4.5%) showed an effect of 50% or more. The effect is printed as a negative number. The list comes from a sample in which strong results are over-represented; it also holds similar structures and randomly drawn compounds.

target: human ether-à-go-go-related gene (hERG) potassium channel (human, UniProt Q12809); test: primary screen, population patch clamp on CHO cells stably expressing hERG; higher = less effect of the substance
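Further: peak tail current of the secondary pulse compared with the same well before compound.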

Sequence of human ether-à-go-go-related gene (hERG) potassium channel (Q12809 whole entry, looked up): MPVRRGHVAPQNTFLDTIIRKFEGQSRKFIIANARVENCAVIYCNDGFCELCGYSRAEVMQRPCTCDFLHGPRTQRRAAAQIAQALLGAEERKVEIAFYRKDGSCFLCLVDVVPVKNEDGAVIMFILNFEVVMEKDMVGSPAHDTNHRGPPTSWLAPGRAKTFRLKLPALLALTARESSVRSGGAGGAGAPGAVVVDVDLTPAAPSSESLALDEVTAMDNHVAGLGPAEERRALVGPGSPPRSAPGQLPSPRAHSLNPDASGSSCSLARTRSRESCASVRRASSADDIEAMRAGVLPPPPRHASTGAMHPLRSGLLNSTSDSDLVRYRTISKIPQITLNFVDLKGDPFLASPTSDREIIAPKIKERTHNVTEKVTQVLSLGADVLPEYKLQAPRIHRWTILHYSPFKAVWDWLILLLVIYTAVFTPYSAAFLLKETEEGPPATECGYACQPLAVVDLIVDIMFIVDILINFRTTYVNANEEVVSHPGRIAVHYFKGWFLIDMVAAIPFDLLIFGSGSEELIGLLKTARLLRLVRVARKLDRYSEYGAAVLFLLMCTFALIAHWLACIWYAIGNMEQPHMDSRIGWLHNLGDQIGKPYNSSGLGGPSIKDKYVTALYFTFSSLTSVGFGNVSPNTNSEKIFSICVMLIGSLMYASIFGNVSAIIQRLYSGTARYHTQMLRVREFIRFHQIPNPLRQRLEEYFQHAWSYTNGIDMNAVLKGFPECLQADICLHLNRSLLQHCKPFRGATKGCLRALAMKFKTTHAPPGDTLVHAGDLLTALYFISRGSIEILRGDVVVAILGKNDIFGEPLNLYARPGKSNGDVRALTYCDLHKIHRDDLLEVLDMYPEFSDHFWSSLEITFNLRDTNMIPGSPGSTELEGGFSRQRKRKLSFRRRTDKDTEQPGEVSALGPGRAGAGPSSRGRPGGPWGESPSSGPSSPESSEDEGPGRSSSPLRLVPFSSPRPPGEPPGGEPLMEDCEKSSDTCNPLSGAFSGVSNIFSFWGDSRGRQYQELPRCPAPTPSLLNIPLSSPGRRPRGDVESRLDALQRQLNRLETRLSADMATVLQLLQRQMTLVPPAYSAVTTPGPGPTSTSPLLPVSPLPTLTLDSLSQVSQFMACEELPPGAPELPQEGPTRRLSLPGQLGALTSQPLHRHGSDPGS

| SMILES | hERG current change (%, negative = inhibition) at 10uM [%] |
| --- | --- |
| Cc1ccc(C(O)Cn2nc(C)cc2C)cc1 (centres unmarked) | 13.7 |
| Cc1nc2c3cc(Cl)ccc3n(CCN3CCCCC3)c2s1.Cl | -70 |
| Cc1cc(-c2onc(C)c2C(=O)Oc2ccc(Cl)cc2)no1 | -2.56 |
| COC(=O)c1cc(NC(=O)Cn2nc(C)n3cccc3c2=O)cc(C(=O)OC)c1 | 4.88 |
| COc1ccc(NC(=O)C(=O)NCCN2CCN(C(=O)C(c3ccccc3)c3ccccc3)CC2)cc1 | -20.8 |
| O=C(CCN1CCCCO1)N1CCCC(N2CCN(c3ccc(F)cc3)CC2)C1 (centres unmarked) | -11.2 |
| CN1CCN(C2=Nc3ccccc3Oc3ccc(Cl)cc32)CC1.O=C(O)CCC(=O)O | -6.25 |
| CCOC(=O)N1CCN(C(=O)c2ccc3nc4ccc(Cl)cc4c(=O)n3c2)CC1 | -45.9 |
| O=C(Nc1ccc(F)cc1)c1oc2ccccc2c1NC(=O)C1CCCC1 | -4.15 |
| COc1ccc(CC2(CO)CCN(Cc3cccc4nccnc34)CC2)cc1 | -70.9 |
| O=C(C1CCN(Cc2ccc(Cl)cc2)CC1)N1CCN(Cc2ccc3c(c2)OCO3)CC1 | -66.6 |
| C=CCNC(=S)Nc1ccc(N(C)C)cc1 | -6 |
| CC1CCc2cc(F)ccc2N1C(=O)C1(C)CC1(Cl)Cl (centres unmarked) | 4.51 |
| CC(C)c1nc2cc(C(=O)N(C)Cc3ccc(F)cc3)ccc2o1 | 1.04 |
| Cc1ccccc1NC(=O)CCC(=O)N/N=C/c1c[nH]c2ccccc12 | 2.16 |
| O=C(NCc1cccc(Br)c1)c1cc(-c2ccccc2)nn1CC1CC(c2cccc([N+](=O)[O-])c2)=NO1 (centres unmarked) | -0.929 |
| CCC(C)(C)n1nnnc1C(c1cc2ccc(OC)cc2[nH]c1=O)N1CCc2ccccc2C1 (centres unmarked) | -27.9 |
| Cc1c(O)ccc2c(CN(C)Cc3ccccc3)cc(=O)oc12 | 10.2 |
| O=C(NCC(O)CO)c1csc(Nc2cccc3ccccc23)n1 (centres unmarked) | -2.43 |
| c1ccc(NCc2cccnc2)cc1 | 12.1 |
| COCCCNc1ncnc2sc3c(c12)CCC(C)C3 (centres unmarked) | -24.5 |
| CCN1/C(=C/c2ccc3ccccc3[n+]2CCCS(=O)(=O)[O-])C=Cc2cc(C)ccc21 | 24.2 |
| Cn1c(=O)[nH]c(=O)c2c1nc(CN1CCN(c3cccc(Cl)c3)CC1)n2CCc1ccccc1 | -21.8 |

| SMILES | hERG current change (%, negative = inhibition) at 10uM [%] |
| --- | --- |
| Cc1cccn2c(=O)c3cc(C(=O)NC4CCCC4)c(=N)n(C4CCCCC4)c3nc12 | -80.7 |
| FC(F)Oc1ccc(-n2cc(-c3ccc(Cl)cc3)[n+]3c2CCCCC3)cc1.[Br-] | -78.3 |
| O=C(NC1CCCCC1)C(c1ccc2ncccc2c1)N(Cc1ccc2c(c1)OCO2)C(=O)c1cccs1 (centres unmarked) | -37.1 |
| Cc1ccc(N2CC(O)Cn3c2nc2c3c(=O)[nH]c(=O)n2C)cc1 (centres unmarked) | 13.3 |
| COc1cc(CN2CCCC(CO)(Cc3ccccc3)C2)ccc1O (centres unmarked) | -17.6 |
| O=C(CSc1nnc(CNC(=O)c2ccccc2)o1)NCc1ccco1 | -0.224 |
| Cc1ccc(-n2nnnc2SCc2ccc(C(=O)O)cc2)cc1C | -70.7 |
| CS(=O)(=O)NNC(=O)Cn1nnc(-c2ccc(OCc3ccccc3Cl)cc2)n1 | 18 |
| CC1CCCN(C(=O)Cn2nnc(-c3ccccc3F)n2)C1 (centres unmarked) | 13.8 |
| CS(=O)(=O)N(CC(=O)Nc1ccccc1C(=O)NCc1ccco1)c1ccc2c(c1)OCCO2 | -5.03 |
| O=C(CCCN1C(=O)/C(=C/c2ccc(F)cc2)SC1=S)NCCCn1ccnc1 | -71 |
| COc1ccc(OCc2csc(N)n2)cc1 | 39.4 |
| O=C1c2ccccc2C(=O)N1CCCc1c[nH]c2ccc(Cl)cc12 | -19.3 |
| O=C(Nc1ccc(S(=O)(=O)NCC2CCCO2)cc1)c1ccccc1 (centres unmarked) | 2.19 |
| Cc1nc(SCC(=O)Nc2ccc(C)c(F)c2)c2oc3ccccc3c2n1 | 4.4 |
| Cc1ccc(C(=O)NC2CCN(CCCC(=O)c3ccc(F)cc3)CC2)cc1 | -74 |
| OCC[C@H]1C[C@@H](O)[C@H](O)[C@]2(OCc3ccccc32)O1 | -0.346 |
| CC(OC(=O)C1CCCC1)C(=O)Nc1ncc(Cl)cc1Cl (centres unmarked) | -2.36 |
| O=[N+]([O-])c1ccc(N2CCN(c3ccccc3O)CC2)c(Cl)c1 | 9.9 |
| CN1CCN(c2ccccc2NC(=O)c2ccc([N+](=O)[O-])cc2Cl)CC1 | -34.9 |
| Cn1nc(C(=O)NCC2CCCO2)c2ccccc2c1=O (centres unmarked) | -3 |
| Cc1ccc(CN2CC(C(=O)N3CCN(S(=O)(=O)c4c(F)cccc4F)CC3)CC2=O)cc1 (centres unmarked) | -2.83 |
| O=C(O)C(=O)O.OC(CNC1CCCc2ccccc21)COc1c(Cl)cccc1Cl (centres unmarked) | -56.5 |

| SMILES | hERG current change (%, negative = inhibition) at 10uM [%] |
| --- | --- |
| COc1ccc(C(=O)C2CCCN(Cc3cccn3-c3cccnc3)C2)cc1OC (centres unmarked) | -62.9 |
| O=C(NC1CC1)C1CCN(C2CCN(C(=O)Cc3ccc(F)cc3)CC2)CC1 | -2.99 |
| Cc1nnc(SCc2ccccc2)n1CC1CCCO1 (centres unmarked) | 11.9 |
| O=C(c1cccc2ccccc12)N1CCN(c2ccc([N+](=O)[O-])c(N3CCOCC3)c2)CC1 | -13.7 |
| Cc1[nH]n(-c2ccc([N+](=O)[O-])cc2)c(=O)c1C=NCCN1CCN(C(=O)c2ccc(F)cc2)CC1 | -73.7 |
| Cc1ccc(S(=O)(=O)N2C(=O)CCC2C(=O)Nn2cnnc2)cc1 (centres unmarked) | 5.62 |
| COc1ccc(CN2C(=O)c3ccccc3C(/C=N\OCc3ccc(C)cc3)C2=O)cc1 (centres unmarked) | 8.84 |
| Cc1ccc2nc(C)c(CN3CCN(c4ccc([N+](=O)[O-])cc4Cl)CC3)n2c1 | -69.3 |
| Cn1cc([N+](=O)[O-])c(C(=O)Nc2ccc3c(c2)OCCO3)n1 | 5.3 |
| Cc1cc(C)c(NC(=O)CSc2nnc(-c3ccco3)n2N)c(C)c1 | -14.9 |
| COc1ccc(-c2nc(CN3CCN(Cc4ccccc4)CC3)c(C)o2)cc1 | -42.2 |
| CC(=O)N1CCc2cc(N=NC3=C(O)CCCC3=O)ccc21 | 9.61 |
| O=C(CSc1nnc2c(Cl)cc(Cl)cn12)N1CCN(c2ccc(F)cc2)CC1 | -51.5 |
| CCC(=O)OCc1c(C(F)(F)F)nn(C)c1Sc1ccc(F)cc1 | -8.79 |
| CN(C)S(=O)(=O)c1ccc2c(c1)C(=O)c1cc(S(=O)(=O)N(C)C)ccc1CC2 | 7.08 |
| O=C(O)C(=O)O.O=[N+]([O-])c1ccc(OCCCCN2CCc3ccccc3C2)cc1 | -76.3 |
| Nc1c2c(nc3c1CCCC3)CCCC2.O=C(O)c1cc[nH]c(=O)c1 | -10.1 |
| Cc1ccc(C(=O)NCC(=O)OCc2nnc(-c3ccccc3)o2)cc1 | -31.6 |
| CCC(C(=O)Nc1ccc(C(=O)O)cc1NC(=O)C(CC)c1ccccc1)c1ccccc1 (centres unmarked) | 9.71 |
| CCCCn1c(O)c(/C(C)=N/NC(=O)Nc2ccccc2)c(=O)[nH]c1=O | 7.7 |
| Cc1ccc(CSCCNC(=O)c2ccccc2)cc1 | -13.6 |
| CCN1CCN(CC(O)COc2cccc(OC)c2)CC1.Cl (centres unmarked) | 3.43 |
| COc1cccc(-c2noc(CCC(=O)NC3CCCC3)n2)c1 | 7.42 |

| SMILES | hERG current change (%, negative = inhibition) at 10uM [%] |
| --- | --- |
| O=C1/C(=C\c2ccc(Br)o2)Cc2ccccc21 | 2.56 |
| CN(C)N1C(N)=C(C#N)C(c2cccnc2)C2=C1CCCC2=O (centres unmarked) | -9.73 |
| CCOC(=O)c1cnc2c(C)c(Cl)ccc2c1NCCCN1CCOCC1 | -49.2 |
| Nc1nonc1C(=O)OCC(=O)c1ccc(Cl)cc1 | 4.6 |
| Cc1nc2cc(NC(=O)c3ccc(Br)s3)ccc2s1 | 20 |
| O=c1c2ccccc2oc2ccc(NCCCN3CCOCC3)cc12 | -41.9 |
| COc1ccc(-c2nsc3c(N4CCCCC4C)ncnc23)cc1 (centres unmarked) | 33.3 |
| O=C(c1ccccc1)N1CCN(C(=O)c2ccc([N+](=O)[O-])cc2)CC1 | -53.9 |
| COC(=O)C1=C(C(=O)OC)[C@@H]2N(C)c3ccccc3[C@@]23C[C@@H](C(=O)OC)N(C(=O)C2CCC2)C3=N1 | -29.7 |
| c1ccc2c(NCCCN3CCOCC3)c3ccccc3nc2c1 | -66.6 |
| Cn1cc(C(=O)N2CCCC(Nc3ccc(F)cc3)C2)c2ccccc21 (centres unmarked) | -21.1 |
| CCOc1ccc(CCNc2ccc3nnc(-c4ccccc4)n3n2)cc1OCC | 1.95 |
| CCc1cccc(NC(=S)N(CCOC)C(C)c2ccco2)c1 (centres unmarked) | -2.48 |
| CCOC(=O)C1CCCN(CCC(=O)Nc2c(C(=O)OC)[nH]c3cc(OC)ccc23)C1 (centres unmarked) | -59.6 |
| CC(=O)Oc1ccc2oc(C)c(C(=O)N3CCOCC3)c2c1 | -8.91 |
| COc1ccc(C(=O)N2CCC(n3nnc4cc(F)ccc43)CC2)cc1OC | -61.6 |
| Cc1ccccc1NCN1C(=O)C2C3C=CC(C3)C2C1=O (centres unmarked) | 6.34 |
| CCCS(=O)(=O)c1c(S(=O)(=O)CCC)c2cc(CC)ccn2c1C(=O)OC | -29.2 |
| COc1ccc(C(=O)NCCS(=O)(=O)NCCc2ccccc2)cc1 | -13.2 |
| CCc1cc(=O)oc2c(C)c(OCC(=O)N3CC[C@@]4(O)CCCC[C@H]4C3)ccc12 | -14.6 |
| COc1ccc(NC(=O)c2cc([N+](=O)[O-])ccc2NC(=O)CNC2CCCCC2C)c(OC)c1 (centres unmarked) | -76.3 |
| CC1CC(C)CN(C(=O)Nc2ccccc2F)C1 (centres unmarked) | 22.9 |
| CC1=NN(C(=O)c2ccc(Cn3ccc([N+](=O)[O-])n3)cc2)C(O)(C(F)(F)F)C1 (centres unmarked) | -8.73 |
